From the supplement of paper PMC9942566
Counter-ions that a name gives are not always drawn. ± gives the standard deviation of the averaged measurements.

system: Serratia marcescens K904 PosmB-luxCDABE reporter (pMQ747); assay: PosmB-lux reporter fold induction (RLU/OD600 relative to no-compound control), highest over Biolog concentrations; higher = stronger Rcs reporter activation; details: wild type K904; 4 h
Experimental: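 Serratia marcescens K904 (wild type) or its isogenic ΔrcsB mutant, carrying the Rcs-dependent PosmB-luxCDABE reporter plasmid pMQ747, was grown in LB at OD600 0.1 in Biolog Phenotype MicroArray plates PM11-20 for 4 h at 30-32°C. Each compound is present at 3-4 proprietary concentrations (not stated); per the Fig. S1 legend the value given is the highest fold over those wells. Three independent trials.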

| Compound | PosmB-lux reporter fold induction |
| --- | --- |
| CO[C@H]1C[C@H](O[C@H]2[C@H](C)[C@@H](O[C@@H]3O[C@H](C)C[C@H](N(C)C)[C@H]3O)[C@@H](C)C[C@@]3(CO3)C(=O)[C@H](C)[C@@H](O)[C@@H](C)[C@@H](C)OC(=O)[C@@H]2C)O[C@@H](C)[C@@H]1O [Oleandomycin] (Biolog plate: PM15, well positions: F5-8) | 3.29 ± 1.7 |
| CCn1cc(C(=O)O)c(=O)c2cc(F)c(N3CCNCC3)nc21 [Enoxacin] (Biolog plate: PM11, well positions: E5-8) | 2.1 ± 0.62 |
| CC(C)(C)CC(C)(C)c1ccc(OCCOCC[N+](C)(C)Cc2ccccc2)cc1 [Benzethonium chloride] (Biolog plate: PM12, well positions: E9-12) | 2.27 ± 0.38 |
| CN(C)[C@@H]1C(O)=C(C(N)=O)C(=O)[C@@]2(O)C(O)=C3C(=O)c4c(O)ccc(Cl)c4[C@@](C)(O)[C@H]3C[C@@H]12 [Chlortetracycline] (Biolog plate: PM11, well positions: A5-8) | 1.48 ± 0.4 |
| O=c1c(O)c(-c2cc(O)c(O)c(O)c2)oc2cc(O)cc(O)c12 [myricetin] (Biolog plate: PM18, well positions: G9-12) | 1.05 ± 0.13 |
| CN[C@@H]1[C@@H](O)[C@@H](O[C@@H]2[C@@H](O)[C@H](O[C@H]3OC(CN)=CC[C@H]3N)[C@@H](N)C[C@H]2N)OC[C@]1(C)O [Sisomicin] (Biolog plate: PM12, well positions: D1-4) | 1.55 ± 0.14 |
| CC1(C)S[C@@H]2[C@H](NC(=O)C(C(=O)O)c3ccccc3)C(=O)N2[C@H]1C(=O)O (stereo not given in full) [Carbenicillin] (Biolog plate: PM12, well positions: A9-12) | 2.2 ± 0.17 |
| CN[C@@H]1[C@@H](O[C@H]2O[C@H](CO)[C@@H](N)[C@H](O)[C@H]2O)OC2C[C@@H](N)[C@@H](O[C@H]3[C@H](O)[C@@H](O)[C@H](N)C[C@@H]3N)OC2[C@@H]1O (stereo not given in full) [apramycin] (Biolog plate: PM20, well positions: A5-8) | 1.85 ± 0.71 |
| CN(C)CCC=C1c2ccccc2CCc2ccccc21 [amitriptyline] (Biolog plate: PM20, well positions: A2-4) | 1.19 ± 0.11 |
| Nc1ccc2cc3ccc(N)cc3nc2c1 [proflavine] (Biolog plate: PM20, well positions: D1-4) | 1.15 ± 0.24 |
| CO[C@@H]1[C@@H](OC(N)=O)[C@@H](O)[C@H](Oc2ccc3c(O)c(NC(=O)c4ccc(O)c(CC=C(C)C)c4)c(=O)oc3c2C)OC1(C)C [Novobiocin] (Biolog plate: PM12, well positions: D9-12) | 4.98 ± 0.98 |
| Cc1noc(NS(=O)(=O)c2ccc(N)cc2)c1C [sulfisoxazole] (Biolog plate: PM18, well positions: C5-8) | 0.979 ± 0.2 |
| C[C@@H]1NC(=O)[C@@H](N)CNC(=O)[C@H](C2CCNC(=N)N2)NC(=O)/C(=C/NC(N)=O)NC(=O)[C@H](CNC(=O)CC(N)CCCN)NC1=O.N=C1NCC[C@H]([C@@H]2NC(=O)/C(=C/NC(N)=O)NC(=O)[C@H](CNC(=O)C[C@@H](N)CCCN)NC(=O)[C@H](CO)NC(=O)[C@@H](N)CNC2=O)N1 [Capreomycin] (Biolog plate: PM11, well positions: D1-4) | 1.24 ± 0.1 |
| N[C@@H]1CONC1=O [D-Cycloserine] (Biolog plate: PM15, well positions: B1-4) | 1.37 ± 0.23 |
| Cc1cc(O)cc(C)c1Cl [chloroxylenol] (Biolog plate: PM16, well positions: H5-8) | 2.08 ± 0.6 |
| CN(C)[C@@H]1C(O)=C(C(=O)NCN2CCCC2)C(=O)[C@@]2(O)C(O)=C3C(=O)c4c(O)cccc4[C@@](C)(O)[C@H]3C[C@@H]12 [Rolitetracycline] (Biolog plate: PM13, well positions: D9-12) | 1.49 ± 0.23 |
| COc1ccc(C[C@H](N)C(=O)N[C@H]2[C@@H](O)[C@H](n3cnc4c(N(C)C)ncnc43)O[C@@H]2CO)cc1 [Puromycin] (Biolog plate: PM15, well positions: F9-12) | 1.9 ± 0.2 |
| OCC(O)CS (stereo not given) [thioglycerol] (Biolog plate: PM19, well positions: H5-8) | 1.22 ± 0.31 |
| CN1CCN(CCCN2c3ccccc3Sc3ccc(C(F)(F)F)cc32)CC1 [Trifluoperazine] (Biolog plate: PM13, well positions: G9-12) | 1.34 ± 0.17 |
| Cn1nnnc1SCC1=C(C(=O)O)N2C(=O)[C@@H](NC(=O)[C@H](OC=O)c3ccccc3)[C@H]2SC1 [cefamandole nafate] (Biolog plate: PM17, well positions: G5-8) | 1.96 ± 0.53 |

| Compound | PosmB-lux reporter fold induction |
| --- | --- |
| CN[C@@H]1[C@H](O[C@H]2[C@H](O[C@H]3[C@H](O)[C@@H](O)[C@H](N=C(N)N)[C@@H](O)[C@@H]3N=C(N)N)O[C@@H](C)[C@]2(O)C=O)O[C@@H](CO)[C@H](O)[C@H]1O [streptomycin] (Biolog plate: PM16, well positions: E1-4) | 0.916 ± 0.16 |
| CCn1cc(C(=O)O)c(=O)c2ccc(C)nc21 [Nalidixic Acid] (Biolog plate: PM11, well positions: E9-12) | 3.44 ± 0.51 |
| N=C(N)N [Guanidine hydrochloride] (Biolog plate: PM15, well positions: A5-8) | 1.84 ± 0.099 |
| CO[C@H]1/C=C/O[C@@]2(C)Oc3c(C)c(O)c4c(O)c(c(/C=N/N5CCN(C)CC5)c(O)c4c3C2=O)NC(=O)/C(C)=C\C=C\[C@H](C)[C@H](O)[C@@H](C)[C@@H](O)[C@@H](C)[C@H](OC(C)=O)[C@@H]1C [Rifampicin] (Biolog plate: PM12, well positions: H5-8) | 4.01 ± 0.98 |
| CCN(CC)CC(=O)Nc1c(C)cccc1C [lidocaine] (Biolog plate: PM18, well positions: D9-12) | 1.37 ± 0.17 |
| CC1COc2c(N3CCN(C)CC3)c(F)cc3c(=O)c(C(=O)O)cn1c23 (stereo not given) [Ofloxacin] (Biolog plate: PM11, well positions: H9-12) | 1.25 ± 0.35 |
| C[n+]1cc2c3c(ccc2c2ccc4cc5c(cc4c21)OCO5)OCO3 [Sanguinarine] (Biolog plate: PM14, well positions: A9-12) | 1.83 ± 0.71 |
| O=[Si](O)O [sodium metasilicate] (Biolog plate: PM18, well positions: E1-4) | 1.11 ± 0.32 |
| CN(C)[C@@H]1C(O)=C(C(N)=O)C(=O)[C@@]2(O)C(O)=C3C(=O)c4c(O)cccc4[C@@](C)(O)[C@H]3C[C@@H]12 [Tetracycline] (Biolog plate: PM12, well positions: A5-8) | 1.53 ± 0.2 |
| Cc1ncc([N+](=O)[O-])n1CC(O)CCl (stereo not given) [ornidazole] (Biolog plate: PM20, well positions: C9-12) | 1.61 ± 0.055 |
| CSc1ccc2c(c1)N(CCC1CCCCN1C)c1ccccc1S2 (stereo not given) [thioridazine] (Biolog plate: PM20, well positions: C1-4) | 0.902 ± 0.17 |
| NC(=O)c1cc[n+](CC2=C(C(=O)[O-])N3C(=O)[C@@H](NC(=O)[C@@H](c4ccccc4)S(=O)(=O)O)[C@H]3SC2)cc1 [cefsulodin] (Biolog plate: PM17, well positions: H1-4) | 18.5 ± 17 |
| COc1ccc(CO)cc1OC [3,4-Dimethoxy-benzyl alcohol] (Biolog plate: PM15, well positions: F1-4) | 2.75 ± 1.1 |
| Nc1ccc(S(=O)(=O)Nc2ncccn2)cc1 [Sulfadiazine] (Biolog plate: PM12, well positions: E5-8) | 2.21 ± 0.27 |
| Nc1ccc(S(N)(=O)=O)cc1 [sulfanilamide] (Biolog plate: PM16, well positions: B5-8) | 0.986 ± 0.29 |
| CSCCC(N)C(=O)NO (racemic) [DL-methionine hydroxamate] (Biolog plate: PM17, well positions: F5-8) | 1.74 ± 0.48 |
| O=C(OC[C@H]1O[C@@H](OC(=O)c2cc(O)c(O)c(OC(=O)c3cc(O)c(O)c(O)c3)c2)[C@H](OC(=O)c2cc(O)c(O)c(OC(=O)c3cc(O)c(O)c(O)c3)c2)[C@@H](OC(=O)c2cc(O)c(O)c(OC(=O)c3cc(O)c(O)c(O)c3)c2)[C@@H]1OC(=O)c1cc(O)c(O)c(OC(=O)c2cc(O)c(O)c(O)c2)c1)c1cc(O)c(O)c(OC(=O)c2cc(O)c(O)c(O)c2)c1 [tannic acid] (Biolog plate: PM17, well positions: F9-12) | 1.5 ± 0.49 |
| O=C1OC(CN2CCOCC2)CN1/N=C/c1ccc([N+](=O)[O-])o1 (stereo not given) [Furaltadone] (Biolog plate: PM14, well positions: A5-8) | 1.52 ± 0.2 |
| CC1(C)S[C@@H]2[C@H](NC(=O)[C@H](N)c3ccc(O)cc3)C(=O)N2[C@H]1C(=O)O [Amoxicillin] (Biolog plate: PM11, well positions: B1-4) | 2.48 ± 0.35 |
| CCCCCCCCCCCC[N+](C)(C)CCOc1ccccc1 [Domiphen bromide] (Biolog plate: PM15, well positions: D5-8) | 1.98 ± 0.26 |
